These results are taken from PubChem BioAssay (NCI).

About 83,000 compounds went through this panel and 20% of them were active in at least one assay; those are over-represented in the sample as a whole.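 Assay: single dose, 48 h. Readout: percent growth (0 = no net growth; negative = cell death). Active: <10.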 Calls of active or inactive are those of the source.

In this assay the test system is MDA-MB-468 breast. The experiment in a line: NCI-60 one-dose screen, 48 h (100 = growth as untreated, 0 = no growth, -100 = all killed). The note with it: 10 µM unless noted.
Take `COC(=O)c1nc(N)nc(C(=O)OC)c1C(=O)c1ccc(F)cc1`: the growth is 101% (inactive).

Regarding `O=C(Cc1ccc(/C=C/C(=O)c2ncc[nH]2)cc1)Nc1ccccc1`, the growth was 22.2% (inactive).

Consider `CC(C)C1C2=C(NCCN1C(=O)Cc1ccccc1)C(C)(C)N(Cc1ccccc1)C2=O` (stereo not given), for which the growth was 95.5% (inactive).

Regarding `COc1cc(C(=O)/C=C/c2cc(-c3cc(OC)c(OC)c(OC)c3)n[nH]2)cc(OC)c1OC`, the growth is -79% (active).

On to `COC(=O)[C@@H]1[C@H](O)[C@H](C)[C@H](O)[C@H](C)/C=C\C=C(C)C(=O)Nc2c(C)c(OC(C)=O)c3c(c2O)C(=O)C(C)=C2OCOC(=C23)C(C)=C[C@@](C)(O)[C@H](O)[C@@H](C)[C@H]1OC(C)=O`, for which the growth was 110% (inactive).

As to `C[C@@H]1N=C(c2ccc3ccccc3c2)Nc2nc3ccccn3c2C1=O`, the growth was 50.5% (inactive).

As to `O=C(c1ccccc1)C1OC1C(=O)c1ccccc1` (stereo not given), the growth was 0.0075% (active).

As for `Cn1cc(-c2csc(-c3cn(CCCN4CCCCC4)c4ccccc34)n2)c2cccnc21`, the growth was 99.8% (inactive).

Consider `CCCCCN1C(=O)CCC1=O`, for which the growth was 108% (inactive).

As for `Cn1c2ccccc2c2c3c(c4c5ccccc5n(CCCCCC#N)c4c21)C(=O)N(O)C3=O`, the growth was -49.5% (active).

On to `Cc1ccc2c(c1)C(C)Cc1c(Cl)ncnc1N2C` (stereo not given), for which the growth is -26.4% (active).

In the case of `ClC1=C(Cl)C(Cl)=C(Cl)C1=Cc1ccc(Cl)cc1Cl`, the growth was -74.9% (active).

Take `O=C1NC(=O)c2c1c1c3ccccc3[nH]c1c1oc3ccc(F)cc3c21`: the growth was 8.7% (active).

Regarding `N#Cc1c(NC(=O)c2ccccc2I)sc2c1CCCC2`, the growth was 50% (inactive).

Regarding `C=C1C(=O)O[C@H]2[C@H]1CC/C(Cn1cc(-c3ccccc3)nn1)=C\CC[C@@]1(C)O[C@@H]21`, the growth is -38.5% (active).

In the case of `C=CCSSc1ncnc2c1ncn2C1OC(CO)C(O)C1O` (stereo not given), the growth is 7.11% (active).

With `O=C(/C(=C/c1ccccc1)CBr)c1ccccc1`, the growth was -10% (active).

Turning to `CCCCSc1ncnc2c1ncn2C1CCCCO1` (stereo not given), the growth was 122% (inactive).

As for `COc1ccccc1/C=C1\COc2ccc(-c3ccccc3)cc2C1=O`, the growth is 3.14% (active).

`COc1ccc(-c2cc(-c3ccc(Cl)cc3)nc(SCCCCCCC(=O)NO)n2)cc1OC`: the growth is 55.2% (inactive).

With `COc1ccc(C(=O)n2nc(-c3ccccc3)nc2N)cc1OC`, the growth is 68.8% (inactive).

Take `Clc1ccc(Nc2scc3[n+]2CCC3)cc1`: the growth was 86.3% (inactive).

`COc1ccc(-c2ccc3ncc4c(c3c2)n(-c2ccc(N3CCNCC3)c(C(F)(F)F)c2)c(=O)n4C)cn1`: the growth is -87% (active).

With `CCN(CC)c1ccc(/C=C2\Oc3ccc(O)c(I)c3C2=O)cc1`, the growth is 61.6% (inactive).

As for `C=C(C)[C@@H]1CC[C@]2(C(=O)OC)CC[C@]3(C)[C@H](CC[C@@H]4[C@@]5(C)C/C(=C/c6cccc(I)c6)C(=O)C(C)(C)[C@@H]5CC[C@]43C)[C@@H]12`, the growth is 86.7% (inactive).

For `Cc1cc(NS(=O)(=O)c2ccc(NC(=O)COc3ccc(-c4cc5ccccc5[nH]4)cc3)cc2)no1`, the growth is -0.467% (active).

Consider `COc1ccc(CN2c3ccccc3Sc3ccccc32)c(F)c1`, for which the growth is 2.44% (active).

Consider `O=C(O)CCC(=O)Nc1nnc(-c2ccccc2)s1`, for which the growth is 116% (inactive).

For the compound `CCOc1ccccc1/C=N/N1CCCCCC1`, the growth is 108% (inactive).

Take `CN(CCOc1ccc(CC2SC(=O)NC2=O)cc1)c1ccccn1` (stereo not given): the growth is 100% (inactive).

On to `Cc1ccc(/C=C/c2nn3c(-c4ccco4)nnc3s2)cc1C`, for which the growth is 107% (inactive).

`CNC(=O)c1cc(Oc2ccc3nc(NC(=O)c4ccc(N5CCOCC5)c(C(F)(F)F)c4)sc3c2)ccn1`: the growth is 80.5% (inactive).

As to `CC12CCC(C(=O)CC1=O)C2(C)C` (stereo not given), the growth was 99.3% (inactive).

Consider `C#CCn1cc(C=C2C(=O)NC(=O)NC2=O)c2cc(Cl)ccc21`, for which the growth was 41.9% (inactive).

Turning to `COc1ccc(C(=O)c2cc(OC)c(OC)c(OC)c2)cc1OC(=O)C(Cl)(Cl)Cl`, the growth was 35.8% (inactive).

Consider `N#Cc1c(-c2ccc(C(F)(F)F)cc2)cc(NCC2CCS(=O)(=O)CC2)n2c1nc1ccccc12`, for which the growth was 78.1% (inactive).

Regarding `NC1=Nc2cc(OCCCCN3Cc4ccccc4C3)c(OCC3CC3)cc2C12CCCC2`, the growth was 7.97% (active).

For the compound `Cn1cc(-c2ccc3cc(-c4ccc(CC(=O)Nc5cc(C(C)(C)C)on5)cc4)cnc3c2)cn1`, the growth is 30.7% (inactive).

Take `Oc1ccc(O)c(-[n+]2ccccc2)c1`: the growth was 91.8% (inactive).

For `c1cc(C2CCCCC2)ccc1-c1cnc2nonc2n1`, the growth is 2.69% (active).
